Experimental data from PubChem BioAssay (NCATS).
Records with an inconclusive call do not appear. Unmarked numbers belong to inactive results. Activity calls are given as the source filed them. The call rests on the fitted dose curve; in most records, active means well fitted cell-killing curve with a large enough effect; inconclusive means small, poorly fitted or top-dose-only effect; inactive means flat fitted curve, though single readings scatter. Square brackets hold non-standard residues; d marks the D form. Peptide text beside a SMILES is read from it. * marks the point of attachment. Nva = CCC[C@H](N)C(=O)O; Cbz = O=C(OCc1ccccc1)*

experiment: Quantitative highthroughput screen to assess conditional lethalithy of P12 Ichikawa cells grown in RPMI1640 with untreated serum (RPMI+s) (AID 1963881); conditions: ATP luminescence, 48 h; Potency: viability; series mostly up to 45.8 µM; viability: at the top concentration; further: nearly all actives have a fitted effect of over 35% in size
Excerpt: Assay Provider: Jason Cantor Ph.D.
Department of Biochemistry
University of Wisconsin-Madison, Madison, WI, USA
Chemical screening studies have identified drug sensitivities across hundreds of cancer cell lines but most putative therapeutics fail to translate. Discovery and development of drug candidates in models that more accurately reflect nutrient levels in human blood is a major challenge. Here we performed high-throughput screens in conventional versus Human Plasma-Like Medium (HPLM) to identify compounds that were "missed" when screening using the artificial culture condition. Sets of conditional anticancer compounds spanned phases of clinical development and included non-oncology drugs were assessed. […] We also traced conditional phenotypes for several chemotherapeutics to availability of HPLM-specific metabolites and confirmed others for compounds whose reported targets are encoded by nonessential genes. Our findings establish generalizable strategies for exploiting conditional lethality in HPLM to reveal therapeutic candidates and mechanisms of action in cancer cells.
Described herein are the results of each viability screens against three cell lines: NOMO1 (an acute myeloid leukemia cell line); P12-Ichikawa (a T-cell acute lymphoblastic leukemia); and SEM (a B-cell ALL). Each assay was screened using 3 different cell culture media: homemade human plasma-Like medium with 10% dialyzed fetal bovine serum (HPLM+ds); RPMI1640 with 10% untreated FBS and 5mM glucose (RPMI+s); and RPMI1640 with 10% dialyzed fetal bovine serum and 5 mM glucose (RPMI+ds).
PROTOCOL TABLE (as described by Inglese J, Shamu CE and Guy RK. 2007)
SEQUENCE No. (e.g., 1, 2, 3, etc.); […] (e.g., Cells, Incubation, Reagent, etc.); VALUE and DESCRIPTION.
1; Cells; 5 uL; white, solid bottom 1536-well Greiner assay plate.
2; Compounds; 23 nL; Kalypsis pin tool (Wako USA) equipped with a 1536-well pin head to transfer to the assay plates.
3; Incubation; 48 hours; 37C incubation.
4; Reagent; 3 uL; CellTiter Glo (Promega).
5; Incubation; 5 min, room temperature
6; Detection; Luminescence, Viewlux PerkinElmer.
NOTES (numbers refer to Sequence numbers above)
1. Briefly, 5 ul of cell reagent was dispensed using a Multidrop Combi Dispenser. The NOMO1 and SEM cells were plated at 500 cells/well and the P12-Ichikawa line at 1000 cells/well.
2. After seeding the cells, 23 nL of MIPE 4.1 library compounds (in DMSO) were added to each plate using a Kalypsys 1536 Pintool dispenser. Bortezomib at final concentration of […] and DMSO were added to each plate as positive and negative controls respectively. For each screen, MIPE 4.1 compounds were added over an eleven-point concentration range […] in 3-fold dilutions.
3. Each plate was covered with a stainless steel gasketed lid to prevent evaporation and incubated for 48 hour at 37C, 95% relative humidity, and 5% CO2.
4-5. Three microliter CellTilter-GloTM luminescent substrate mix (Promega) reagent was added to the assay plate and incubated at room temperature for 5 min.
6. The luminescence signal was measured using a ViewLux (PerkinElmer) multiplate reader with a 2 second exposure time per plate. Data for each compound were normalized as percent viability such that measurements for DMSO and the empty well controls in each plate were defined as 100% and 0%, respectively.
Potency means the concentration at half of the fitted maximal effect.

Structure (SMILES)	viability	Potency
O=C(O)C=Cc1ccc(Cn2ccnc2)cc1	96.8%	–
CCN1CCCC1CNC(=O)c1cc(S(N)(=O)=O)ccc1OC (stereo not given)	101%	–
NS(=O)(=O)c1ccc(Nc2nc(OCC3CCCCC3)c3[nH]cnc3n2)cc1	–	0.372 µM (active)
O=C(Nc1cccc2c(=O)cc(-c3nn[nH]n3)oc12)c1ccc(OCCCCc2ccccc2)cc1	–	18.7 µM (active)
CC[C@H]1OC(=O)[C@H](C)[C@@H](O[C@H]2C[C@@](C)(OC)[C@@H](O)[C@H](C)O2)[C@H](C)[C@@H](O[C@@H]2O[C@H](C)C[C@H](N(C)C)[C@@H]2O)[C@](C)(OC)C[C@@H](C)C(=O)[C@H](C)[C@@H](O)[C@]1(C)O	106%	–
CC(=O)OC1C(C)OC(Oc2c(-c3ccc(O)cc3)oc3cc(O)cc(O)c3c2=O)C(O)C1OC(C)=O (stereo not given)	103%	–
Oc1cc2c(cc1O)C1c3ccc(O)c(O)c3OCC1(O)C2 (stereo not given)	106%	–
Cc1cccc(CN2CCN(C(c3ccccc3)c3ccc(Cl)cc3)CC2)c1 (stereo not given)	99.2%	–
COc1cc2nc(N3CCN(C(=O)C4CCCO4)CC3)nc(N)c2cc1OC (stereo not given)	97.8%	–
O=C(O)[C@H]1O[C@H](Oc2cc3oc(-c4ccccc4)cc(=O)c3c(O)c2O)[C@H](O)[C@@H](O)[C@H]1O	–	18.7 µM (active)
CC(C)(C)c1nc(-c2cccc(NS(=O)(=O)c3c(F)cccc3F)c2F)c(-c2ccnc(N)n2)s1	–	2.96 µM (active)
O=C(NC1CCOCC1)c1ccc(-c2cc(-c3cn[nH]c3-c3ccccn3)ccn2)cc1	108%	–
CC[C@]1(O)C[C@H]2CN(CCc3c([nH]c4ccccc34)[C@@](C(=O)OC)(c3cc4c(cc3OC)N(C=O)[C@H]3[C@@](O)(C(=O)OC)[C@H](OC(C)=O)[C@]5(CC)C=CCN6CC[C@]43[C@@H]65)C2)C1	–	0.0264 µM (active)
CC(=O)OCC(=O)[C@@]1(O)CC[C@H]2[C@@H]3CCC4=CC(=O)CC[C@]4(C)[C@@H]3C(=O)C[C@@]21C	104%	–
CCCCCCCc1ccc(CCc2cccc(O)c2C(=O)O)cc1	91.4%	–
COc1cc2c(Oc3ccc(NC(=O)C4(C(=O)Nc5ccc(F)cc5)CC4)cc3F)ccnc2cc1OCCCN1CCOCC1	–	2.35 µM (active)
COc1ccc(-c2nc(N3CCOCC3)c3sc(CN(C)c4ncc(C(=O)NO)cn4)cc3n2)cn1	–	0.0187 µM (active)
C[C@]12CC[C@@H]3c4ccc(O)cc4CC[C@H]3[C@H]1C[C@@H](O)[C@H]2O	94.8%	–
COc1ccc2c(c1)c(CC(=O)O)c(C)n2C(=O)c1ccc(Cl)cc1	95.8%	–
CNC(=O)c1cc(Oc2ccc(NC(=O)Nc3cc(C(C)(C)C)nn3-c3ccc4ncccc4c3)c(F)c2)ccn1	94.5%	–

Structure (SMILES)	viability	Potency
CN1CCCN(C(=O)c2cccc(-c3ccc(C=C4C(=O)Nc5ccc(Cl)cc54)o3)c2)CC1	–	5.9 µM (active)
C=Cc1c(C)c2cc3nc(cc4[nH]c(cc5nc(cc1[nH]2)C(C)=C5CCC(=O)O)c(CCC(=O)OC)c4C)[C@@]1(C)C3=CC=C(C(=O)OC)[C@H]1C(=O)OC	–	14.8 µM (active)
CCC[C@@H](C=O)NC(=O)[C@H](CC(C)C)NC(=O)[C@H](CC(C)C)NC(=O)OCc1ccccc1 (Cbz-Leu-Leu-[Nva]-aldehyde)	–	2.64 µM (active)
CC(S)C(=O)NCC(=O)O (stereo not given)	93.7%	–
COc1ccc(C=Cc2cc(OC)c(OC)c(OC)c2)cc1O	2.32%	–
N#Cc1c(C2CCNCC2)cc(-c2c(O)cccc2OCC2CC2)nc1N	90.7%	–
CC[C@H](CC[C@@H](C)[C@H]1CC[C@H]2[C@@H]3CC=C4C[C@@H](O)CC[C@]4(C)[C@@H]3CC[C@]12C)C(C)C	94.2%	–
CC1Cc2ccccc2N1NC(=O)c1ccc(Cl)c(S(N)(=O)=O)c1 (stereo not given)	93.5%	–
COc1cc([C@@H](CC(=O)O)c2ccc(C)c(CN3C[C@@H](C)Oc4ccccc4S3(=O)=O)c2)cc2nnn(C)c12	–	14.8 µM (active)
CC(C)n1cnc2c(NCCc3ccc(O)cc3)nc(-c3csc4ccccc34)nc21	–	14.8 µM (active)
CN(C)CC=CC(=O)Nc1cc2c(Nc3ccc(F)c(Cl)c3)ncnc2cc1O[C@H]1CCOC1	–	1.87 µM (active)
Cc1cc2c(s1)Nc1ccccc1N=C2N1CCN(C)CC1	80.6%	–
O=C(O)CCC=CCC[C@@H]1[C@H](N2CCCCC2)[C@@H](O)C[C@@H]1OCc1ccc(-c2ccccc2)cc1	96.6%	–
CCCNC(=O)Nc1ccc(Oc2ncnc3cc(OC)c(OC)cc23)cc1Cl	101%	–
COCCOc1nc(-c2ccc(Cl)c(Cl)c2)n(-c2ccc(NC(=O)CCl)cc2)n1	90.2%	–
CCOc1cc2c(c(F)c1OCC)C(=N)N(CC(=O)c1cc(N3CCOCC3)c(OC)c(C(C)(C)C)c1)C2	86%	–
O=c1ccn([C@@H]2O[C@H](CO)[C@H](O)[C@H]2O)c(=O)[nH]1	96.9%	–
N[C@@]1(C(=O)O)CS(=O)(=O)[C@H]2[C@H](C(=O)O)[C@H]21	98.3%	–
CC(C)c1ccc2oc3nc(N)c(C(=O)O)cc3c(=O)c2c1	91.5%	–
CN1CCN(CCOc2cc(OC3CCOCC3)c3c(Nc4c(Cl)ccc5c4OCO5)ncnc3c2)CC1	–	29.6 µM (active)
